This note sets out measurements from the supplement of paper PMC4022240.

Assay in all cases: peptide microarray binding signal (635 nm), min-max normalized on array (fraction of array maximum); higher = stronger binding
The target in experiment [1] is T1, HaloTag-ATRX ADD domain (163-292).
T1 chain: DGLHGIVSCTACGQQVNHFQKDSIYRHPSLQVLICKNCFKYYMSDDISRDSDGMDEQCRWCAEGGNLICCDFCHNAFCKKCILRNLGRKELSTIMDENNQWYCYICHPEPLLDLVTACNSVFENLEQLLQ
Summed up: (§1)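 Arrays carried histone 13-mer peptide–cellulose conjugates printed in triplicate on nitrocellulose alongside a Cy3 tracer. After overnight blocking at 4°C, they were incubated for 1 h at 4°C with biotin-labelled HaloTag reader fusions (10 nM to 1 μM) plus streptavidin-Alexa Fluor 647, or with rabbit histone antibodies (1:10,000 to 1:2,000) plus anti-rabbit Alexa 647. Scanning on an Axon GenePix 4000B used 635 nm for signal and 532 nm for misprints. The binding signal reported is each triplicate's mean spot intensity after per-library min-max scaling.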

In experiment [2] the target is HaloTag-ING2 PHD (mouse Ing2 200-280). Summed up:
as §1

In experiment [3] the target is anti-H3K4me3 antibody ab8580. In a few lines:
as §1

The target of experiment [4] is anti-H3K9me3 antibody ab8898. Summed up: as §1
Where [5] appears, read: peptide region: Unmod H2A variant, binder concentration: 50 nM.
Setting [6] is: peptide region: Unmod H2A variant, binder concentration: 500 nM.
Where [7] appears, read: peptide region: Unmod H2A variant, binder concentration: 10 nM.
Setting [8] is: peptide region: Unmod H2A variant, binder concentration: 100 nM.
Where [9] appears, read: peptide region: Unmod H2A variant, binder concentration: 1:2,000 dilution.
Setting [10] is: peptide region: Unmod H2A variant, binder concentration: 1:10,000 dilution.
The mark [11] stands for this setting: peptide region: Unmod H1 variant, binder concentration: 1:2,000 dilution.

± gives the standard deviation.

B1: Unmod H2A variant Q G G K A R A K A K T R S (peptide)
chain: QGGKARAKAKTRS
For B1, the “peptide microarray binding signal” value in experiment [1] (setting [5]) was found to be 0.00784 ± 0.00021; in experiment [1] (setting [6]), 0.0153 ± 0.0011; in experiment [2] (setting [7]), 0.00298 ± 0.00012; in experiment [2] (setting [8]) it was 0.00496 ± 0.00036; in experiment [3] (setting [9]), 0.00125 ± 0.00024; in experiment [3] (setting [10]) it was 0.000685 ± 7.2e-06. Besides, the “peptide microarray binding signal” value in experiment [4] (setting [9]) is 0.000408 ± 1.4e-05; in experiment [4] (setting [10]), 0.000404 ± 4.4e-06.

B2: Unmod H2A variant S G R G K Q G G K A R A K (peptide)
chain: SGRGKQGGKARAK
B2: the “peptide microarray binding signal” value in experiment [1] (setting [5]) was 0.0203 ± 0.0024; in experiment [1] (setting [6]) it was 0.0194 ± 0.0069; in experiment [2] (setting [7]) it was 0.0104 ± 0.00068; in experiment [2] (setting [8]), 0.0167 ± 0.00073; in experiment [3] (setting [9]), 0.000151 ± 1.7e-06; in experiment [3] (setting [10]), 0.00337 ± 0.0001. Also, the “peptide microarray binding signal” value in experiment [4] (setting [9]) is 0.00112 ± 1.7e-05; in experiment [4] (setting [10]) it was 0.00133.

B3: Unmod H2A variant A G L Q F P V G R I H R L (peptide)
chain: AGLQFPVGRIHRL
In the case of B3, the “peptide microarray binding signal” value is 0.0361 ± 0.0039 in experiment [1] (setting [5]); 0.0377 ± 0.0043 in experiment [1] (setting [6]); 0.0334 ± 0.0037 in experiment [2] (setting [7]); 0.0514 ± 0.0061 in experiment [2] (setting [8]); 0.00361 ± 0.0021 in experiment [3] (setting [9]); 0.00628 ± 0.00018 in experiment [3] (setting [10]). Moreover, the “peptide microarray binding signal” value came to 0.00281 ± 0.00024 in experiment [4] (setting [9]) and 0.00686 ± 0.00042 in experiment [4] (setting [10]).

B4: Unmod H2A variant R S S R A G L Q F P V G R (peptide)
chain: RSSRAGLQFPVGR
With B4, the “peptide microarray binding signal” value in experiment [1] (setting [5]) turned out to be 0.0275 ± 0.0053; in experiment [1] (setting [6]), 0.0768 ± 0.0024; in experiment [2] (setting [7]), 0.0177 ± 0.0021; in experiment [2] (setting [8]), 0.0277 ± 0.0034; in experiment [3] (setting [9]) it was 0.00311 ± 0.00055; in experiment [3] (setting [10]), 0.00148 ± 3.8e-05. The figures for the “peptide microarray binding signal” value in experiment [4] (setting [9]) and in experiment [4] (setting [10]) were 0.0008004 ± 6.8e-06 and 0.0011 ± 2.2e-05, respectively.

B5: Unmod H1 variant K A A A A S K K K P A G P (peptide)
chain: KAAAASKKKPAGP
For B5, the “peptide microarray binding signal” value is 0.0113 ± 0.0013 in experiment [1] (peptide region: Unmod H1 variant, binder concentration: 500 nM); 0.003402 ± 3e-05 in experiment [2] (peptide region: Unmod H1 variant, binder concentration: 100 nM); 0.000321 ± 3.3e-06 in experiment [3] (setting [11]); 0.000181 ± 3.4e-06 in experiment [4] (setting [11]).

B6: Unmod H2A variant Q G G K A R A K S K S R S (peptide)
chain: QGGKARAKSKSRS
As for B6, the “peptide microarray binding signal” value in experiment [1] (setting [5]) was found to be 0.0112 ± 0.00043; in experiment [1] (setting [6]) it was 0.0328 ± 0.0016; in experiment [2] (setting [7]) it was 0.00824 ± 9.4e-05; in experiment [2] (setting [8]) it was 0.0201 ± 0.0027; in experiment [3] (setting [9]) it was 0.00194 ± 0.00036; in experiment [3] (setting [10]), 0.00143 ± 2.4e-05. Besides, the “peptide microarray binding signal” value in experiment [4] (setting [9]) stood at 0.000574 ± 1.1e-05; in experiment [4] (setting [10]), 0.000807 ± 1.5e-05.

B7: Unmod H2A variant K G N Y S E R V G A G A P (peptide)
chain: KGNYSERVGAGAP
Turning to B7, the “peptide microarray binding signal” value in experiment [1] (setting [5]) worked out at 0.019 ± 0.0052; in experiment [1] (setting [6]) it was 0.0303 ± 0.012; in experiment [2] (setting [7]), 0.00692 ± 0.0004; in experiment [2] (setting [8]), 0.0104 ± 0.0025; in experiment [3] (setting [9]) it was 0.00799 ± 0.00061; in experiment [3] (setting [10]), 0.00223 ± 0.00022. The “peptide microarray binding signal” value in experiment [4] (setting [9]) is 0.00116 ± 9.9e-05; in experiment [4] (setting [10]), 0.00115 ± 5.3e-05.

B8: Unmod H2A variant R A K A K S R S S R A G L (peptide)
chain: RAKAKSRSSRAGL
For B8, the “peptide microarray binding signal” value in experiment [1] (setting [5]) turned out to be 0.00771 ± 0.00081; in experiment [1] (setting [6]), 0.0133 ± 0.001; in experiment [2] (setting [7]), 0.00615 ± 0.00015; in experiment [2] (setting [8]), 0.0141 ± 0.0012; in experiment [3] (setting [9]) it was 0.000868 ± 0.00013; in experiment [3] (setting [10]), 0.0012 ± 1.2e-05. The “peptide microarray binding signal” value in experiment [4] (setting [9]) was found to be 0.0004379 ± 4.2e-06; in experiment [4] (setting [10]) it was 0.00098 ± 1.7e-05.

B9: Unmod H2A variant R A K S K S R S S R A G L (peptide)
chain: RAKSKSRSSRAGL
As for B9, the “peptide microarray binding signal” value in experiment [1] (setting [5]) was 0.0102 ± 0.0014; in experiment [1] (setting [6]), 0.00576 ± 0.0015; in experiment [2] (setting [7]), 0.00645 ± 0.0004; in experiment [2] (setting [8]) it was 0.0116 ± 0.0028; in experiment [3] (setting [9]), 0.000472 ± 4.5e-05; in experiment [3] (setting [10]) it was 0.00165 ± 3.2e-05. The “peptide microarray binding signal” value in experiment [4] (setting [9]) amounted to 0.0005588 ± 5.2e-06; in experiment [4] (setting [10]), 0.00127 ± 2.5e-05.

B10: Unmod H2A variant Q G G K A R A K A K S R S (peptide)
chain: QGGKARAKAKSRS
For the molecule B10, the “peptide microarray binding signal” value was determined as 0.0073 ± 0.00042 in experiment [1] (setting [5]); 0.0168 ± 0.0004 in experiment [1] (setting [6]); 0.002507 ± 1.4e-05 in experiment [2] (setting [7]); 0.00758 ± 0.0021 in experiment [2] (setting [8]); 0.00164 ± 0.00013 in experiment [3] (setting [9]); 0.001027 ± 1e-05 in experiment [3] (setting [10]). Besides, the entries for the “peptide microarray binding signal” value in experiment [4] (setting [9]) and in experiment [4] (setting [10]) were 0.000302 ± 3.1e-06 and 0.000404 ± 4.4e-06, respectively.
